Among the data in PubChem BioAssay AID2716 (Broad Institute, 2010) are growth rescue values, retold here.

In all, about 320,000 compounds went through this assay and about 3,300 (1%) were called active. The list comes from a sample in which actives are over-represented; it also holds similar structures and randomly drawn compounds. A number with no mark means an inactive call.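 How the source made its calls: active means every valid replicate shows activation above 250% relative to neutral control wells; inactive means the rest, any valid replicate at or below 250%.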

This assay in a line: restored growth of temperature-sensitive Mot1-301 yeast – S. cerevisiae, ATP luminescence, 38.5C, SUMOylation pathway inhibitor project, primary screen (AID 2716).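 Further: OY570 slx delta 5 strain wells were the positive control but not used for scaling.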 The settings on record: S. cerevisiae Mot1-301 growth rescue, at 18.8 µM, stronger effect = higher value, percent above DMSO median, 100 means doubled.
For the compound `COc1ccc(NC(=O)C2=CC(c3ccc(OC)c(OC)c3)=NS(=O)(=O)N2C)cc1`, the growth rescue was 12.2%.

Turning to `CN(CC(=O)NCc1cccnc1)S(=O)(=O)c1cc(Cl)ccc1Cl`, the growth rescue is 249%.

In the case of `O=C(COc1ccccc1[N+](=O)[O-])NC1CC1`, the growth rescue was 1.86%.

Consider `CCOc1ccc(CN2CCNC(=O)C2CC(=O)NCCCC2CCCC2)cc1` (stereo unspecified), for which the growth rescue is 3.84%.

Take `CCN1CCN(C(=O)N(Cc2ccc(Cl)cc2)S(=O)(=O)c2ccc(C)cc2)CC1`: the growth rescue is 2.05%.

Take `Cc1ccc(F)c(NC(=O)CCc2ccccc2)c1`: the growth rescue is -0.553%.

Regarding `CCOC(=O)c1ccc(N2C(=O)CC(N(C)Cc3ccccc3)C2=O)cc1` (stereo unspecified), the growth rescue is 94.8%.

On to `Cc1cccc(NC(=O)CN2CCN(C(=O)C3CCN(C(=O)/C=C/c4ccccc4)CC3)CC2)c1C`, for which the growth rescue was -7.86%.

Take `Cc1ccc(S(=O)(=O)CCC(=O)OCC(=O)N(C)C2CCS(=O)(=O)C2)cc1` (stereo unspecified): the growth rescue was 366% (active).

As to `CCCCN(C(=O)COc1ccc(NC(C)=O)cc1)C1CCS(=O)(=O)C1` (stereo unspecified), the growth rescue was 0.599%.

`Cc1ccc(S(=O)(=O)NC2CCCCCC2)cc1`: the growth rescue is 297% (active).

With `COc1ccc(OC)c(NC(=O)CSc2nc(-c3ccccc3)cc(=O)[nH]2)c1`, the growth rescue is 371%.

Regarding `COc1ccc(CNC(=O)c2cc(C(=O)C3CC3)c[nH]2)cc1`, the growth rescue is -7.94%.

Take `CCc1ccccc1NC(=O)CN(C)S(=O)(=O)c1ccc2c(c1)c(=O)n(C)c(=O)n2C`: the growth rescue was 30%.

Consider `CCc1noc(C)c1C(=O)Oc1ccc(N(C)S(=O)(=O)c2ccc(C)c(C)c2)cc1`, for which the growth rescue is -5.53%.

As for `COc1cccc(-c2nn(-c3ccccc3)cc2/C=C(\C#N)C(=O)NCCCn2ccnc2)c1`, the growth rescue is -1.32%.

`COc1cccc(N(CC(=O)NCc2ccccc2)C(=O)CCC(=O)Nc2nccs2)c1`: the growth rescue is -6.15%.

As to `COc1ccc(C(C)=O)cc1CN1C(=O)NC2(CCCCC2C)C1=O` (stereo unspecified), the growth rescue was 115%.

As to `CCC(C)[C@H]1COCCS(=O)(=O)N1Cc1ccc(C)cc1` (stereo partly specified), the growth rescue was 881% (active).

With `COCCCNC(=O)C1CCC(CNS(=O)(=O)c2ccc(OC)cc2)CC1` (stereo unspecified), the growth rescue was -13.1%.

On to `COc1cccc(/C=C(/CC(=O)Nc2ccc(N3CCOCC3)cc2)c2nc3ccccc3s2)c1`, for which the growth rescue is 766% (active).

As for `CCn1cc(CN2CCN(CC(C)(C)C)C(CCO)C2)c2ccccc21` (stereo unspecified), the growth rescue was 2.63%.

With `CNS(=O)(=O)c1ccc(NC(=O)Nc2ccc3c(c2)OCO3)cc1`, the growth rescue is -8%.

Take `O=C(Oc1ccc(Br)cc1)c1cccnc1`: the growth rescue is 1.84%.

With `COc1cc(OC)cc(C(=O)NCCCn2ccnc2)c1`, the growth rescue was 0.871%.

With `CC1C(=O)N2CCCc3cc(S(=O)(=O)NCc4ccc(F)cc4)cc1c32` (stereo unspecified), the growth rescue was -4.02%.

As for `CCCCNC(=O)CN1C(=O)NC(Cc2ccccc2)(Cc2ccccc2)C1=O`, the growth rescue is -4.3%.

Regarding `CCc1ccccc1S(=O)(=O)Cc1ccc(C(=O)NCCc2ccccc2)o1`, the growth rescue is -2.78%.

Turning to `Cc1ccc2c(c1)C(O)(CC(=O)c1cccnc1)C(=O)N2` (stereo unspecified), the growth rescue is 1220% (active).

Take `Cc1ccc(-c2cc(C(=O)N/N=C/C=C/c3ccccc3)n[nH]2)o1`: the growth rescue was -7.96%.

With `Cc1ccc(S(=O)(=O)CC(=O)Nc2c(C)n(C)n(-c3ccccc3)c2=O)cc1`, the growth rescue is -28%.

As for `CC(=O)Nc1ccc(/C(C)=N/NC(=O)CN(c2ccccc2Br)S(C)(=O)=O)cc1`, the growth rescue is -7.93%.

On to `Cc1c(Cl)cccc1NC(=O)CCC(=O)N/N=C/c1ccco1`, for which the growth rescue was 2.23%.

In the case of `Cc1cccc(C(=O)N[C@H](C(=O)NCc2cccs2)C(C)C)c1`, the growth rescue was 14.3%.

For the compound `NNC(=O)CNC(c1ccccc1)c1cc(Cl)ccc1NC(=O)c1ccccc1` (stereo unspecified), the growth rescue is -0.491%.

Consider `CCN(CC)C(=O)CSc1nnc(CNc2ccc(F)cc2)n1Cc1ccco1`, for which the growth rescue is 543% (active).

`Cc1cc(C)cc(NC(=O)C2CCCN(S(=O)(=O)c3ccc4[nH]c(=O)ccc4c3)C2)c1` (stereo unspecified): the growth rescue was 2800% (active).

Turning to `O=c1c2cc([N+](=O)[O-])ccc2nc2n1CCC2`, the growth rescue is 12%.

Regarding `CCc1cc(=O)oc2cc(C)cc(OCC(=O)N3CCC[C@@H]3C(=O)O)c12`, the growth rescue is 694% (active).

With `Cc1sc2nc(CSCC(=O)Nc3c(Cl)cccc3Cl)[nH]c(=O)c2c1C`, the growth rescue was 2.95%.

Consider `CC(C)C[C@H](NC(=O)Nc1cccc(C(F)(F)F)c1)C(=O)O`, for which the growth rescue was -3.86%.

As for `COc1ccc(OCCCC(=O)Oc2ccc(OC)cc2)cc1`, the growth rescue was -3.53%.

As to `O=C(c1ccc(N2CCOCC2)c([N+](=O)[O-])c1)N1CCN(c2ccccc2F)CC1`, the growth rescue was -2.08%.

On to `CCOC(=O)C1(Cc2cccc(OC)c2)CCN(C(C)COC)CC1` (stereo unspecified), for which the growth rescue was 9.8%.

On to `COc1cc(C(=O)OCC(=O)NC(C)CCc2ccccc2)cc(OC)c1OC` (stereo unspecified), for which the growth rescue is 788% (active).

For the compound `COc1cccc(/C=N/NC(=O)C(=O)N2CCCC2)c1`, the growth rescue is 11%.

Take `O=C(CN1C(=O)/C(=C\c2ccc(C(F)(F)F)cc2)Sc2ccccc21)NCc1ccco1`: the growth rescue is 963% (active).

Consider `Cc1cccc(C)c1NC(=O)CN(C)C(=O)CCC(=O)c1ccccc1`, for which the growth rescue is -17.7%.

Consider `O=C1CC2(CCCCC2)Oc2ccc(OCC(=O)N3CCOCC3)cc21`, for which the growth rescue was -29.5%.

With `Cn1c(=O)n(C)c2cc(C(=O)Nc3ccc(Br)cc3)ccc21`, the growth rescue is 15%.

Regarding `CCc1ccc(S(=O)(=O)N/N=C\c2ccc([N+](=O)[O-])o2)cc1`, the growth rescue was -9.87%.

Consider `Cc1nc(-c2nnc(SCC(=O)Nc3cc(C(F)(F)F)cc(C(F)(F)F)c3)n2C)cs1`, for which the growth rescue was 16.5%.

`Cc1ccc(N2C(=O)C3N=NN(CC(=O)N4N=C(c5cccc6ccccc56)CC4c4ccccc4)C3C2=O)cc1` (stereo unspecified): the growth rescue was 376% (active).

In the case of `COCCn1c(C)cc(C(=O)CSc2nnc(C3CC3)n2C2CC2)c1C`, the growth rescue was 9.96%.

Consider `O=C(COc1ccccc1[N+](=O)[O-])N/N=C/c1ccc[nH]1`, for which the growth rescue was -23.4%.

Take `NC(N)=NCCCc1cn(CC(=O)N2CCNCC2)nn1`: the growth rescue was 3.99%.

As for `Cn1cncc1C#Cc1c(-c2ccsc2)sc2ccccc12`, the growth rescue was 17.7%.

Turning to `COC(=O)c1sccc1NC(=O)CC1C(=O)NCCN1C(=O)Nc1ccc(F)cc1F` (stereo unspecified), the growth rescue was 848% (active).

On to `COc1ccccc1CNC(=O)[C@@H]1CCCN1C(=O)[C@@H]1Cc2ccccc2CN1C(=O)OC(C)(C)C`, for which the growth rescue was -1.52%.

For `Cc1nnc(NC(=O)Cn2c(=O)sc3ccccc32)s1`, the growth rescue was 0.0426%.

As to `O=C1CC(Sc2ncn[nH]2)C(=O)N1c1ccccc1` (stereo unspecified), the growth rescue was -26.4%.

`CCN(CC)CCCNC(=O)c1cc2c(=O)[nH]c3ccc(C)cc3c2s1`: the growth rescue was 6.48%.

Consider `Cc1cc(C)c(OCC(=O)N/N=C/c2ccco2)c(C)c1`, for which the growth rescue was 568% (active).

As for `CCCCNC(=O)Cn1nc(C)c(S(=O)(=O)N2CCOCC2)c1C`, the growth rescue was -1.53%.

With `COc1cc(/C=N/O)cc(Br)c1OCc1cccc(Cl)c1`, the growth rescue is -7.89%.

As for `Cc1cc(C(F)(F)F)n2ncc(-c3ccccc3)c2n1`, the growth rescue was 4.42%.

As for `COc1ccc2c(CC(=O)NNC(=O)c3ccccc3F)coc2c1`, the growth rescue was 9.24%.

With `COc1cc(C2C(C#N)=C(N)Oc3n[nH]c(-c4ccccn4)c32)cc(OC)c1OC` (stereo unspecified), the growth rescue is -11.1%.

Regarding `COc1ccc(CCNC(=O)Cc2ccc(C)cc2)cc1OC`, the growth rescue is 102%.

Regarding `CN(C)c1nc(=Nc2cccc(Cl)c2)ss1`, the growth rescue is 331% (active).

For the compound `CCc1cccc(NC(=O)C2CCCN(S(=O)(=O)c3ccc4[nH]c(=O)ccc4c3)C2)c1` (stereo unspecified), the growth rescue is -9.11%.

For the compound `O=C(NC1CCCC1)C(c1ccc(N2CCOCC2)cc1)N(C(=O)c1ccco1)c1ccccc1F` (stereo unspecified), the growth rescue is 95.4%.

Consider `Cc1onc(-c2ccccc2Cl)c1C(=O)OCc1nnc(-c2ccccc2)o1`, for which the growth rescue was 0.31%.

Take `COc1cccc(OC)c1C(=O)Nc1ccc2c(c1)n(C)c(=O)n2C`: the growth rescue is 676% (active).

With `Cc1ccc(O)c(CNc2nc3ccccc3n2C)c1`, the growth rescue was 913% (active).

Take `C=CC1=C(C(=O)O)N2C(=O)[C@@H](NC(=O)/C(=N/OCC(=O)O)c3csc(N)n3)[C@H]2SC1`: the growth rescue is 328% (active).

As for `COc1ccc(CNCCCO)cc1OC`, the growth rescue was -14.2%.

On to `CCc1ccccc1NC1c2ccccc2C(=O)N1c1cccnc1` (stereo unspecified), for which the growth rescue was 462% (active).

Turning to `Cc1cc(C)n2nc(SCC(=O)NC(=O)NCc3ccco3)nc2n1`, the growth rescue is 6.86%.

`COc1cccc2cc(C(=O)NCc3ccc(C)cc3)c(=N)oc12`: the growth rescue is -7.41%.

On to `Cc1sc2ncnc(Sc3nc4ccccc4s3)c2c1C`, for which the growth rescue was 512% (active).

As for `COc1ccc(CNC(=O)COC(=O)c2ccc(C)c(S(=O)(=O)N3CCOCC3)c2)cc1OC`, the growth rescue was -6.82%.

For the compound `COc1ccc(C2CC(=O)Nc3sc(=N)c4c(N)c(C#N)c(N)nc4c32)cc1OC` (stereo unspecified), the growth rescue is -31.5%.

On to `O=C(CN1CCN(c2ccccn2)CC1)Nc1ccc(Br)cc1`, for which the growth rescue is 5.41%.

Take `O=C(Cc1ccc(-c2ccccc2)cc1)NC(c1ccccc1)c1ccccc1`: the growth rescue was -3.02%.

In the case of `CCCCCCC(=O)N(O)C1CC(=O)N(c2ccccc2)C1=O` (stereo unspecified), the growth rescue is 321% (active).

Take `CC(OC(=O)c1ccc(Cl)cc1O)C(=O)NCCC1=CCCCC1` (stereo unspecified): the growth rescue is 17.1%.

Take `O=C(CSc1nc2[nH]c(=O)[nH]c(=O)c2s1)Nc1cccc(F)c1`: the growth rescue is -17.9%.

Turning to `O=C(c1cc(Cl)cc(Cl)c1)N1CCC(=O)N(C(COCc2ccccc2)Cc2ccccc2)CC1` (stereo unspecified), the growth rescue was -7.87%.

For the compound `O=C(CNC(=O)c1ccco1)NNC(=O)c1ccc(Br)cc1`, the growth rescue is 19.3%.

In the case of `Cc1cc(=O)oc2c1c(C)nn2-c1ccc(Cl)cc1`, the growth rescue was -9.75%.
